High-throughput results deposited in PubChem by several laboratories.
Rows were chosen to be rich in hits. Some 2.8% of all compounds tested hit in one or more screens of this group.
CF NFkB inh – cystic fibrosis NF-kB activation inhibition | KKLEB NF-kB-GFP reporter, PAF-induced, GFP fluorescence overnight | inhibition, % at 5 µM | actives 0.86% (n = 360,000);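 active = at least 50% inhibition at 5 µM, scaled per plate between neutral and stimulator controls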;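 note: PAF is a Pseudomonas aeruginosa culture filtrate used as stimulus; plate controls were PAF-stimulated DMSO wells for no effect and unstimulated DMSO wells for full effect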
Peg3 prom inh – Peg3 promoter activity inhibition; HeLa PEG-Prom luciferase reporter, luminescence, overnight; inhibition, % at 20 µM; actives 1.7% (n = 360,000); AID 588405;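 active = inhibition of at least 50% at 20 µM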
B2AR ag – human beta-2 adrenergic receptor agonism by FAP; P07550; Am2.2-beta2AR cells, FAP receptor internalization, flow cytometry; response, % (concentration not given with the values); actives 0.43% (n = 340,000); AID 504454;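 active = response above a set limit, near 3 SD of response in nonfluorescent compounds, cut at about 42% in these data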
Target sequence (P07550 whole entry, looked up): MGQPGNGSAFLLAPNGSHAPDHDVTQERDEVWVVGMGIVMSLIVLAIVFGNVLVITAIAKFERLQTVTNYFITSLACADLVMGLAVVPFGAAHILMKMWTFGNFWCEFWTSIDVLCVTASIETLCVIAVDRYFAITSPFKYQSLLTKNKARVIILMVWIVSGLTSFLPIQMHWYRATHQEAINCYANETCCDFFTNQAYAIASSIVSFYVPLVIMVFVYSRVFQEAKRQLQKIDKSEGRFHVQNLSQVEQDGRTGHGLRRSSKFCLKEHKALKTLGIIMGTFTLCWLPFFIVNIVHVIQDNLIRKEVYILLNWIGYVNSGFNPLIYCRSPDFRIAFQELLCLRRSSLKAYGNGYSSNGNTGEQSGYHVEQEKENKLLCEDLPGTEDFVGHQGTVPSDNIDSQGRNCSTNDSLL
TRPM1 prom inh – inhibitors of MITF-driven TRPM1 promoter in melanoma cells | actives 0.83% (n = 330,000) | SK-MEL-5 TRPM1 promoter luciferase, 24 h | inhibition, % at 12.5 µM | AID 488899;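 active = mean inhibition across replicates of 60% or more, whatever share of single replicates reaches that level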
KKLEB tox – counter-screen for CF NF-kB inhibitors: cytotoxicity. KKLEB CF airway cells viability, ATPlite luminescence, overnight; hits give low values; cells stimulated with P. aeruginosa culture filtrate. activity change (cytotoxicity), % at 5 µM. actives 0.36% (n = 360,000). AID 602141;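 active = corrected activity change at or below -50% at 5 µM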
HIF-2a block – HIF-2a inhibition; actives 0.72% (n = 360,000); inhibition, % at 18.8 µM; 786-0 RCC cells HIF-2a reporter, luciferase luminescence, overnight; AID 624352;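 active = inhibition of the luminescence signal of 40% or more relative to plate controls, in a single-dose primary screen at 18.75 µM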
Numbers without * were called inactive; u = inconclusive; x = not tested or not shown; ! = not active in a repeat.

SMILES	CF NFkB inh	Peg3 prom inh	B2AR ag	TRPM1 prom inh	KKLEB tox	HIF-2a block
COC(=O)c1c(NC(=O)c2ccccc2)sc2c1CC(C)(C)NC2(C)C	13	7	-11	-3	-15	-12
CC(/C=N/NC(=O)c1cc(-c2cccnc2)nc2c1c(C)nn2-c1ccccc1)=C\c1ccccc1	21	51*	21	2	-10	15
COc1cc(/C=C(\C#N)c2nc3ccccc3[nH]2)cc(Br)c1OCc1ccccc1	-2	53*	6	12	-7	-6
CCOc1ccc(CN(C)Cc2cc(=O)oc3c(C)c(C)ccc23)cc1OC	-15	6	-3	20	-8	15
O=C(c1cc(C(=O)NCCc2ccccc2)c(=O)n(CCc2ccccc2)c1)c1cc(Cl)ccc1O	36	52*	12	-7	-24	10
O=C1[C@H]2[C@@H](c3ccc(C(F)(F)F)cc3)N[C@]3(CCCN(Cc4ccc(F)cc4)C3=O)[C@H]2C(=O)N1Cc1ccccc1	-30	33	x	x	3	-78
COc1ccc(NC(=O)c2c(Nc3ccccc3)sc(C(=O)c3ccc(F)cc3)c2N)cc1	41	30	20	53	-53*	-16
C#CCOCCOCCOCCNc1nc(N2CCN(C(=O)CCCCCCCCCCNC(=O)[C@H](CCCCN)n3cc(C)nn3)CC2)nc(N2CCN(C(=O)CCCCCCCCCCNC(=O)[C@@H]([C@H](C)O)n3cc(C)nn3)CC2)n1	-3	50*	26	39	11	5
CC1CC2(CCCC2)N(C(=O)c2ccccc2)Cc2ccccc21 (stereo unspecified)	2	27	1	2	8	30
CCNC(=O)C1CCCN(C(=O)c2c(-c3ccccc3)noc2C)CC1 (stereo unspecified)	6	-11	x	x	7	0
Cc1c(NC(=O)Cn2[nH]c(=O)c3ccccc3c2=O)c(=O)n(-c2ccccc2)n1C	-8	-3	-8	15	1	4
O=C1c2ccccc2OC2(C=Cc3ccccc3O2)N1Cc1ccccc1 (stereo unspecified)	21	20	1	14	-7	7
COc1cccc(C2=CC(=O)C(C(C)(C)C)N2C(C)(C)C)c1 (stereo unspecified)	19	-2	3	-14	-5	5
COC(=O)c1nn(-c2ccc3c(c2)OCO3)cc1O	-10	-126	-5	-50	1	-222
CCOC(=O)Nc1ccc2c(c1)C(=NNC(N)=S)c1ccccc1-2	-104	71*	17	-1	16	-65
COc1ccc(C(C(=O)NC(C)(C)C)n2c(=O)c(-c3cc4ccccc4[nH]3)nc3ccccc32)cc1 (stereo unspecified)	x	x	x	x	x	-29
CC(C)(C)OC(=O)NCc1ccc(CNC(=O)c2[nH]cnc2C(=O)NC2CCN(C(=O)OC(C)(C)C)CC2)cc1	8	61*	4	21	-2	4
COc1ccccc1/C=N/NC(=O)CSc1ccc2ccccc2n1	7	-71	-3	6	-5	-106
Cc1ccc(OCCN2C(=O)C(=O)c3cc(C)ccc32)cc1	37	-4	36	-11	-6	-44
CCc1ccc(/C=C/C(=O)c2ccc(S(=O)(=O)N(C)C)cc2)cc1	15	54*	19	4	-12	13
COC(=O)[C@]12CCCCC=C1N(Cc1ccco1)C(=O)[C@H](CC(=O)NCc1cccc(C(F)(F)F)c1)C2	x	x	x	x	x	14
O=C(COc1ccc(Cl)cc1Cl)NCCN1CCCC1	0	4	x	x	-6	-1
COc1ccc(-c2ccc3[nH]c4c(c3c2)CCN2C(=O)[C@@H]([C@H](C)O)[C@@H](N(C)C(=O)Nc3ccc(F)cc3)C[C@@H]42)cc1	36	95*	x	x	-18	-54
COc1ccc(-c2nc(NCCN(C)C)nc3ccsc23)c(C)c1	13	-35	x	x	-1	-29
CC1(C(=O)NCCc2c[nH]c3ccccc23)CCN1CC1CCCCC1 (stereo unspecified)	12	1	x	x	-3	-8
SMILES	CF NFkB inh	Peg3 prom inh	B2AR ag	TRPM1 prom inh	KKLEB tox	HIF-2a block
COc1ccc(CN2C(=O)C(CC(=O)NC3CC3)CC(C(=O)N3CCOCC3)=C2C)cc1 (stereo unspecified)	-14	0	x	x	-20	-2
CCc1nnc(NC(=S)Nc2ccccc2)s1	-2	-225	0	-54	6	-167
C[C@@H]1CN([C@@H](C)CO)C(=O)CCCn2nncc2CO[C@H]1CN(C)Cc1ccccc1C(F)(F)F	9	1	x	x	-4	12
COc1cc(/C=N/Nc2nc(Nc3ccccc3)nc(-n3nc(C)cc3C)n2)cc(OC)c1OC	72*	32	12	0	0	-82
Oc1ccccc1-c1nnc(SCCN2CCOCC2)n1Cc1ccccc1	6	53*	-6	22	0	-20
CN(C)c1ccc(/C=N/NC(=O)c2nnn(-c3nonc3N)c2CN2CCCCCC2)cc1	-4	7	5	-3	8	-25
CC/C(=C(\c1ccc(O)cc1)c1ccc(OCCN(C)C)cc1)c1ccccc1	-26	57*	17	9	4	18
COc1cccc(C(=O)N/N=C(/CCC(=O)O)c2ccccc2)c1	10	-15	2	-8	2	-17
COc1cc(/C=C2\CCC/C(=C\c3ccc(O)c(OC)c3)C2=O)ccc1O	-11	105*	43*	13	-16	81*
O=C(c1ccc(NS(=O)(=O)/C=C/c2ccccc2)cc1)N1CCCCC1	56*	13	6	12	-69*	21
OCCNc1ncnc2c1c(-c1ccccc1)c(-c1ccccc1)n2Cc1ccco1	17	7	-11	10	-4	21
CC(=C/C(=O)O)/C=C/c1ccc([N+](=O)[O-])cc1	-31	8	52*	8	-1	5
O=C1C=C(c2c(O)ccc3ccccc23)c2ccccc2C1=O	88*	107*	76*	u	-36	84*
COc1ccc(-c2cc(-c3ccc(OC)cc3)c(C#N)c(SC)n2)cc1	50*	33	-5	4	-26	10
Cc1cc(N2CCN(C)CC2)nc2ccc(NC(=S)NCCN3CCc4ccccc4C3)cc12	12	61*	26	78*	-6	7
Cc1cccc(C)c1NC(=O)CN1CCC(Cc2ccccc2)CC1	13	17	x	x	-6	-2
CC12CNCC(C)(CN(C(c3ccccc3)c3ccccc3)C1)C2	5	81*	90*	2	-6	-1
COc1cccc(/C=N/NC(=O)CSc2nnc(C)n2-c2ccccc2)c1O	6	33	4	5	2	2
Cc1cc(NC(=O)c2ccc3c(c2)OCCO3)ccc1NC(=O)c1ccco1	16	-197	-5	-54	-5	-175
Cc1ccc2nc(-c3ccc(C#N)cc3)c(Cc3ccccc3C(F)(F)F)n2c1	-8	-15	x	x	-27	-102
